Results on eight compounds are retold here after PubChem BioAssay (Tox21).

The structures appear in SMILES notation. “And” between values parts separate entries of the source, which are not always exact repeats. Equal entries are not always repeated. Values without a mark were called inactive. Inconclusive results are not listed. The source made the active and inactive calls. Unless noted, calls come from the whole dose curve; as a rule, active = well fitted curve in the direction sought with a large enough effect in the repeat runs; inconclusive = weak or mixed curves; inactive = no such curve, though single readings can be large; an effect the other way counts as inactive or inconclusive.

For experiment [1], the target named is Progesterone receptor (Homo sapiens) (UniProt P06401). Put plainly: qHTS assay to identify small molecule agonists of the progesterone receptor (PR) signaling pathway (AID 1346784; calls by dose curve; note: nearly all actives have a fitted effect of over 30% in size). The essentials:
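PR-UAS-bla HEK 293T cells (beta-lactamase reporter under UAS) in 2% charcoal-stripped FBS, dosed with 23 nL compound after 6 hr, incubated 16hr at 37C. LiveBLAzer B/G FRET substrate added, fluorescence read after 2 hours.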

The target is the same in experiment [2]. Put plainly: qHTS assay to identify small molecule antagonists of the progesterone receptor (PR) signaling pathway (AID 1346795; active = well fitted inhibition curve with a large enough effect in the signal ratio in the repeat runs, not every such curve was filed as active; the % refers to the signal ratio; note: potency is the fitted concentration of half-maximal effect). The essentials: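 PR-UAS-bla HEK293T cells with beta-lactamase reporter under UAS control, in 2% charcoal-stripped FBS, treated with compounds plus 1 nM promegestone (R5020, final) for 16 hr at 37C. Read-out: FRET beta-lactamase substrate fluorescence after 2 hr at room temperature.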

Experiment [3] in a line: qHTS assay to identify small molecule antagonists of the progesterone receptor (PR) signaling pathway - cell viability counter screen (AID 1346798). For activity change, negative = cytotoxicity: series mostly up to about 92 µM. Note: nearly all actives have a fitted effect of over 50% in size. Note: potency is the fitted concentration of half-maximal effect. The essentials: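 PR-UAS-bla HEK293T cells, 3,000/well in 2% charcoal-stripped FBS medium, dosed with compounds plus R5020 agonist and incubated 16 h at 37C. Viability then measured in the same wells by CellTiter-Glo luminescence after 30 min at RT.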

Experiment [4] can be described thus: qHTS assay to identify small molecule agonists of the progesterone receptor (PR) signaling pathway - cell viability counter screen (AID 1346799; calls by dose curve; note: nearly all actives have a fitted effect of over 45% in size; note: potency is the fitted concentration of half-maximal effect). The essentials:
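Counter screen in the PR-UAS-bla HEK293T wells (2% charcoal-stripped FBS, 16 h compound exposure at 37 C) after the bla read. CellTiter-Glo added, 30 min at room temperature, luminescence read as cell viability.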

Experiment [5] can be described thus: qHTS assay to identify small molecule antagonists of the TGF-beta/Smad signaling pathway - cell viability counter screen (AID 1346824). Note: nearly all actives have a fitted effect of over 50% in size. The essentials: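 SBE-bla HEK 293T cells were plated overnight at 37 C, then given compounds in DMSO plus TGF-beta1 (added as 0.25 ng/mL solution) for 5 hr. After the bla read, CellTiter-Glo was added to the same wells and luminescence read after 30 min at room temperature.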
In general terms: qHTS replaces the single test concentration by a dilution series.

The nature of experiment [6]: qHTS assay to identify small molecule agonists of the TGF-beta/Smad signaling pathway - cell viability counter screen (AID 1346829). Note: top concentration of the series differs between compounds; nearly all actives have a fitted effect of over 45% in size. The essentials: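 HEK 293T SBE-bla line, 5 hr compound exposure at 37 C, multiplexed CellTiter-Glo viability read by luminescence.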
Experiment [7] can be described thus: qHTS assay to identify small molecule agonists of the TGF-beta/Smad signaling pathway (AID 1346859; active = well fitted activation curve with a large enough effect in the signal ratio in the repeat runs, not every such curve was filed as active; the % refers to the signal ratio; note: series mostly up to about 77 µM). The essentials:
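SBE-bla HEK293T cells plated overnight, then compound exposure for 5 h at 37 C. Beta-lactamase reporter read with LiveBLAzer B/G FRET substrate after 2 h at room temperature, fluorescence at 405 nm excitation, 460/530 nm emission.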

Experiment [8] concerns the target Thyrotropin-releasing hormone receptor (Homo sapiens) (UniProt P34981). Put plainly: qHTS assay to identify small molecule antagonists of the thyrotropin-releasing hormone receptor (TRHR) signaling pathway (AID 1346877; active = well fitted inhibition curve with a large enough effect in the repeat runs, not every such curve was filed as active; note: series mostly up to about 51 µM). The essentials:
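Kinetic fluorescence (3 min, 1 s resolution) following stimulation with TRH at 1 nM final; HEK293 cells bearing human TRHR; 5 min compound preincubation at RT; concentration-response over 15 points, triplicates.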

Experiment [9] shares this target. Put plainly: qHTS assay to identify small molecule agonists of the thyrotropin-releasing hormone receptor (TRHR) signaling pathway (AID 1346891; calls by dose curve; note: series mostly up to about 58 µM). The essentials: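 HEK293 cells expressing TRHR plated 18 h at 37 C/5% CO2, calcium dye-loaded 2 h at 37 C, then compound added (agonist mode); kinetic calcium fluorescence read 3 min at 1 s intervals; 15 concentrations in triplicate.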

Experiment [10] in a line: Human pregnane X receptor (PXR) small molecule agonists, qHTS cell viability counter screen (AID 1346977). Note: nearly all actives have a fitted effect of over 50% in size. Note: potency is the fitted concentration of half-maximal effect. The essentials: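 PXR-Luc HepG2 cells (2,000/well, 5% charcoal-stripped FBS) preincubated 5 hr, then exposed to compounds 24 hr at 37 C. Viability read in the same wells by CellTiter-Fluor fluorescence, reagent added at 23 hr, 1 hr incubation.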
Experiment [11] in a line: Caspase-3/7 induction in HepG2 cells by small molecules, qHTS assay (AID 1346978). Note: nearly all actives have a fitted effect of over 15% in size. Note: potency is the fitted concentration of half-maximal effect. The essentials:
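Wild-type HepG2 cells (2,000/well) were settled 5 h at 37 C, 5% CO2, then exposed to compounds in DMSO for 17 h. Caspase-3/7 activity was read by luminescence 30 min after adding Caspase-Glo 3/7 reagent at room temperature.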

Experiment [12] can be described thus: Caspase-3/7 induction in CHO-K1 cells by small molecules, qHTS cell viability counter screen (AID 1346979). Note: nearly all actives have a fitted effect of over 35% in size. Note: potency is the fitted concentration of half-maximal effect. The essentials:
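Wild-type CHO-K1 cells (1,500/well) treated with compound after 5 h plating; after 16 h at 37C, viability read as CellTiter-Fluor fluorescence following 1 h reagent incubation, in the same wells as the caspase read.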

The nature of experiment [13]: Caspase-3/7 induction in CHO-K1 cells by small molecules, qHTS assay (AID 1346980). Note: nearly all actives have a fitted effect of over 15% in size. The essentials: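 Wild-type cells were seeded at 1,500 per well and settled 5 hr at 37 C, 5% CO2, then exposed to DMSO-dissolved compounds for 17 hr. Caspase-Glo 3/7 reagent was added, and luminescence was read after 30min at room temperature.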
A short description of experiment [14]: Caspase-3/7 induction in HepG2 cells by small molecules, qHTS cell viability counter screen (AID 1346981). For activity change, negative = cytotoxicity: series mostly up to about 92 µM. Note: nearly all actives have a fitted effect of over 30% in size. Note: potency is the fitted concentration of half-maximal effect. The essentials: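 In this quantitative HTS counter screen, compounds delivered in DMSO were left on unmodified HepG2 cells for 16 hr at 37 C. Viability was then determined fluorometrically with CellTiter-Fluor, in parallel with caspase-3/7 induction in the same wells.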

The target in experiment [15] is Nuclear receptor subfamily 1 group I member 2 (Homo sapiens) (UniProt O75469). Put plainly: Human pregnane X receptor (PXR) small molecule agonists, qHTS assay (AID 1346982). Note: nearly all actives have a fitted effect of over 35% in size. Note: potency is the fitted concentration of half-maximal effect. The essentials: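 Reporter HepG2 cells expressing PXR-Luc are cultured in charcoal-stripped FBS (5%), treated with compounds for 24 hr at 37 C, and assayed by ONE-Glo luminescence after 30 min at room temperature.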

The target in experiment [16] is Nuclear receptor subfamily 1 group I member 2 (Rattus norvegicus) (UniProt Q9R1A7). Put plainly: Rat pregnane X receptor (rPXR) activation by small molecules, qHTS assay (AID 1346983). Note: nearly all actives have a fitted effect of over 20% in size. As to conditions: rPXR luciferase reporter cells, One-Glo luminescence, 24 h; stronger effect = higher value. The essentials:
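Cell-based rPXR luciferase reporter assay, 2,000 cells per well, rested 5hr at 37 C before compound addition in DMSO, then 24 hr at 37 C. One-Glo reagent was added and luminescence read after 30 min at room temperature.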

Experiment [17] deals with Nuclear receptor subfamily 1 group I member 2 (Homo sapiens) (UniProt O75469). Put plainly: CYP3A4 induction through human pregnane X receptor (PXR) by small molecules, qHTS assay (AID 1346984). Note: nearly all actives have a fitted effect of over 40% in size. The essentials: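 Induction measured in HepG2-based DPX-2 cells co-expressing human PXR and a CYP3A4 promoter-driven luciferase. After a 24-hour compound exposure, cells received CYP3A4 luciferin substrate at 3uM final for 3 hours, and light output was then recorded.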

The target is the same in experiment [18]. Put plainly: Human pregnane X receptor (PXR) activation by small molecules, qHTS assay (AID 1346985). Note: nearly all actives have a fitted effect of over 40% in size. The essentials: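 DPX-2 cells (HepG2 co-transfected with a PXR response element and a CYP3A4-promoter luciferase construct) were seeded at 2,000 per well, rested 5 hr at 37C, then exposed to DMSO-dissolved compounds for 24 hr. Activation was read as luciferase luminescence.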

Experiment [19] concerns the target Cytochrome P450 2D6 (Homo sapiens) (UniProt P10635). Put plainly: Cytochrome P450 Family 2 Subfamily D Member 6 (CYP2D6) small molecule antagonists: luciferase reporter qHTS assay (AID 1671196). For activity change, negative = inhibition: series mostly up to about 120 µM. Note: nearly all actives have a fitted effect of over 50% in size. Note: potency is the fitted concentration of half-maximal effect. The essentials:
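Test chemicals meet CYP2D6 plus proluciferin substrate (10 min, RT); NADPH regenerating solution then drives turnover for 1 h. Detection reagent halts the reaction; luminescence measured after 20 min.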

In experiment [20] the target is Cytochrome P450 2C19 (Homo sapiens) (UniProt P33261). Put plainly: Cytochrome P450 Family 2 Subfamily C Member 19 (CYP2C19) small molecule antagonists: luciferase reporter qHTS assay (AID 1671197). Note: series mostly up to about 120 µM; nearly all actives have a fitted effect of over 65% in size. The essentials:
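First, compounds are pinned into enzyme-substrate mix and held 10 min at room temperature. Second, NADPH regeneration solution is added and plates incubate 1 h at 37C. Third, detection reagent is added and luminescence read after 20 min.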
(In general: A reporter such as luciferase makes a cellular process visible.)
% is set by controls: 0 for no effect and ±100 for the full control effect.

Nuclear receptor subfamily 1 group I member 2 (Homo sapiens), sequence (O75469 whole entry, looked up): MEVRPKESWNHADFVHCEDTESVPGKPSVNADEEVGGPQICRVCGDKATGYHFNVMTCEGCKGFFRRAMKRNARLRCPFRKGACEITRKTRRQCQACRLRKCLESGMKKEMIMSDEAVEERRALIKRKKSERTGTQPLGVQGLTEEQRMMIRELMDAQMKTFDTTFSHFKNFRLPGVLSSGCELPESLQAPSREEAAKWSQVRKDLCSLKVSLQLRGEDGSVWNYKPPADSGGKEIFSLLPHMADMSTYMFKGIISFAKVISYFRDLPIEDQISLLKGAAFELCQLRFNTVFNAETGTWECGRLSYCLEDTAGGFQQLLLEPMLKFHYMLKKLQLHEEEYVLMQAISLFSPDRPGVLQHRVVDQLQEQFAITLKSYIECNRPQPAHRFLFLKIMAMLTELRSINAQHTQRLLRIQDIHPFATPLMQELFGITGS
Progesterone receptor (Homo sapiens), sequence (P06401 whole entry, looked up): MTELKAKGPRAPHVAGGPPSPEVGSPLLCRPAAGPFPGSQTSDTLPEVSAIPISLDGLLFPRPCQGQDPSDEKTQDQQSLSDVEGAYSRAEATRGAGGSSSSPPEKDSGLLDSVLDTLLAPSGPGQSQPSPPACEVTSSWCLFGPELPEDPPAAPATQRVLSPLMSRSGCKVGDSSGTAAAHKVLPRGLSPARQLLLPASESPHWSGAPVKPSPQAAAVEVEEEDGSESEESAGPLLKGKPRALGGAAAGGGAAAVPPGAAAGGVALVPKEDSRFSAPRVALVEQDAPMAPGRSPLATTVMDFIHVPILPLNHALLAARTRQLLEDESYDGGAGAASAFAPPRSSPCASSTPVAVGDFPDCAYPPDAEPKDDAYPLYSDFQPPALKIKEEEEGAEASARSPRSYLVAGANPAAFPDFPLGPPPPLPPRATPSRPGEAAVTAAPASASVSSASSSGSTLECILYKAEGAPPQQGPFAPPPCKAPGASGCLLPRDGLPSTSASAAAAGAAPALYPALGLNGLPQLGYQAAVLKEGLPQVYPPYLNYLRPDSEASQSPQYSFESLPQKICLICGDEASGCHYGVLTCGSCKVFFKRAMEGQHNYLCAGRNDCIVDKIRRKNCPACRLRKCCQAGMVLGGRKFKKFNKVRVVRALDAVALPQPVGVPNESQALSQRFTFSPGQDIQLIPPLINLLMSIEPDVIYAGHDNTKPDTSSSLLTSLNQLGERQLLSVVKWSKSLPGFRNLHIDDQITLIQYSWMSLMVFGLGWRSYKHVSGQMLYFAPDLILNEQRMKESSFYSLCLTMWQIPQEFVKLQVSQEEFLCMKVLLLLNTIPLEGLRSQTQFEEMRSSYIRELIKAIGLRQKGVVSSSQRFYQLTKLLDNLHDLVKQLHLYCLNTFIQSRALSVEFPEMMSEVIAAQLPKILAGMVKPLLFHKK
Cytochrome P450 2D6 (Homo sapiens), sequence (P10635 whole entry, looked up): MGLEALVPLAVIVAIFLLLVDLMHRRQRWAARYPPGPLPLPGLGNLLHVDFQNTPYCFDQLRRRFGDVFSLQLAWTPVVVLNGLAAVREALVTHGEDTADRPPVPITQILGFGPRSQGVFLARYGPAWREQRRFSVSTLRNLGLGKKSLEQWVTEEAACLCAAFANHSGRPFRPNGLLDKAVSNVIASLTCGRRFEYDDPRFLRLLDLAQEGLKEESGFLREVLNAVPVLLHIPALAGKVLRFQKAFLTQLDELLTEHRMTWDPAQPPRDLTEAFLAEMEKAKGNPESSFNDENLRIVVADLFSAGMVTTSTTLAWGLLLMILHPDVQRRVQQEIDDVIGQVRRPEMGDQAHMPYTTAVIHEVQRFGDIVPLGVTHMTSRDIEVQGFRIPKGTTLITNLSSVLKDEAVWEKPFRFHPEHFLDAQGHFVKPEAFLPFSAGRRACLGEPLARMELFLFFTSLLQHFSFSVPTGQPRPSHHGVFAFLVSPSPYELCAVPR
Thyrotropin-releasing hormone receptor (Homo sapiens), sequence (P34981 whole entry, looked up): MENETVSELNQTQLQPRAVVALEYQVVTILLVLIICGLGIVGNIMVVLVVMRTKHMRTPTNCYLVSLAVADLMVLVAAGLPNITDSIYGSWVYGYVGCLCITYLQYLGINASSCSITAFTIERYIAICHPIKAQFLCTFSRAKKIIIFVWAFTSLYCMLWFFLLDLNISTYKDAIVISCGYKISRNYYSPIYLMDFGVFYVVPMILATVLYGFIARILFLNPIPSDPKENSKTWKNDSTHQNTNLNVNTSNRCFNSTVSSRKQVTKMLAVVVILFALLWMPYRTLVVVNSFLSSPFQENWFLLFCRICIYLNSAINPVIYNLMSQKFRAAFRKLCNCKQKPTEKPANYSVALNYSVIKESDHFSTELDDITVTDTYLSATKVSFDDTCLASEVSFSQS
Cytochrome P450 2C19 (Homo sapiens), sequence (P33261 whole entry, looked up): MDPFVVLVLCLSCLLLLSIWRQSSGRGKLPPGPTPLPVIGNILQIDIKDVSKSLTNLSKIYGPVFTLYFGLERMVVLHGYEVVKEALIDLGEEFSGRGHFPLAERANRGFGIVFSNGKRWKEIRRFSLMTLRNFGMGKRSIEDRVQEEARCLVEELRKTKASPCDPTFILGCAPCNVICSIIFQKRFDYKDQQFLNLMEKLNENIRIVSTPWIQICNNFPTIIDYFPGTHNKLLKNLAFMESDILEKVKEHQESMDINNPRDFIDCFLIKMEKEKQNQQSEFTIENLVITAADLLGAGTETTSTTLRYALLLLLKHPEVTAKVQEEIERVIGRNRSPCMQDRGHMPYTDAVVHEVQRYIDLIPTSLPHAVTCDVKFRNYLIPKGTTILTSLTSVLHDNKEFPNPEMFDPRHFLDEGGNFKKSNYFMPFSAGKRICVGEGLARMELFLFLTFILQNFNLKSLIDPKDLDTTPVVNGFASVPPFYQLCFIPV
Nuclear receptor subfamily 1 group I member 2 (Rattus norvegicus), sequence (Q9R1A7 whole entry, looked up): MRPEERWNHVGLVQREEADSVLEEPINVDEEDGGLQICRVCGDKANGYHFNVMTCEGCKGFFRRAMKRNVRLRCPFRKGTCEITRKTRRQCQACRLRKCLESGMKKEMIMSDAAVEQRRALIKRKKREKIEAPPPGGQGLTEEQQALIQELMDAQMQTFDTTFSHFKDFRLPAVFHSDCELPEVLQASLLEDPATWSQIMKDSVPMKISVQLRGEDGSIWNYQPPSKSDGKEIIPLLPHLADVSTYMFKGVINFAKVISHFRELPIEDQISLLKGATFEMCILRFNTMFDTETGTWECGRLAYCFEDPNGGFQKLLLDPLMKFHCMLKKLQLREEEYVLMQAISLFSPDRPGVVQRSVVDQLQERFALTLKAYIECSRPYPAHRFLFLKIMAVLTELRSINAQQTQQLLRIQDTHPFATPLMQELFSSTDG

Take `O=C(O)Cc1ccc(CCNS(=O)(=O)c2ccc(Cl)cc2)cc1`: the Potency entry in experiment [1], in [2], in experiment [3], in experiment [4], in experiment [5] and in [10] was “inactive” each time. In addition, the Potency result in [11], in experiment [12], in experiment [14], in experiment [15], in experiment [17] and in experiment [18] was “inactive” in each case. The Potency entry in [19] and in experiment [20] was “inactive” each time. The call in [6], in experiment [7], in experiment [8], in [9] and in experiment [13] was inactive. Further, the max activation in [16] was -10%.

For the compound `N[C@H]1CN(c2c(F)cc3c(=O)c(C(=O)O)cn(C4C[C@H]4F)c3c2Cl)CC12CC2` (stereo not given in full), the Potency result in experiment [1], in [2], in [3], in [4], in experiment [5] and in [10] was “inactive” throughout. Besides, the Potency result in experiment [11], in [12], in experiment [14], in [15], in experiment [19] and in experiment [20] was “inactive” each time. Besides, the call in experiment [6], in experiment [7], in experiment [8], in experiment [9] and in [13] was inactive.

For `NCCc1cnc[nH]1`, the Potency entry in experiment [1], in experiment [2], in experiment [3], in experiment [4], in experiment [5] and in experiment [10] was “inactive” in each case. Further, the Potency entry in experiment [11], in experiment [12] and in [14] was “inactive” in each case. The compound was called inactive in experiment [6], in [7], in [8], in experiment [9] and in experiment [13].

For `NS(=O)(=O)c1cc(C(=O)NN2C[C@H]3[C@H]4CCC(C4)[C@H]3C2)ccc1Cl`, the Potency entry in [1], in experiment [2], in [3], in experiment [4], in experiment [5] and in [10] was “inactive” each time. Also, the Potency entry in [11], in [14], in experiment [15], in [19] and in experiment [20] was “inactive” in each case. The compound was called inactive in [6], in experiment [7], in experiment [8], in experiment [9] and in [13].

With `CCCCCCCCCCCCCC=O`, the activation in [1] was -0.302% [at 8.39 µM]; in experiment [7], -2.78% [at 6.97 µM]; in [9], 0.0389% [at 5.23 µM]; in experiment [15], -0.115% [at 8.39 µM]. For the same compound, the activity change, negative = inhibition in [2] was 6.1% [at 8.39 µM]; in experiment [20], -12.1% [at 10.5 µM]. For the same compound, the activity change, negative = cytotoxicity in experiment [3] is 2% [at 8.39 µM]; in experiment [4], 5.7% [at 8.39 µM]; in experiment [6], 12.8% [at 6.97 µM]; in experiment [10], -1.66% [at 8.39 µM]; in experiment [12], 0.0836% [at 8.39 µM]. The viability change, negative = cytotoxic in [5] is 6.5% [at 6.97 µM]. Besides, in [8], the activity, negative = inhibition is -5.43% [at 4.65 µM]. In addition, the caspase activation in [11] is -1.41% [at 8.39 µM]. Moreover, the caspase-3/7 activation in [13] is 1.18% [at 8.39 µM]. Also, the Potency in experiment [19] is 2.78 µM (active).

In the case of `CN(C)CCCN1c2ccccc2CCc2ccc(Cl)cc21`, the Potency entry in [1] and in [5] was “inactive” in each case. Further, the Potency is 26.6 µM (active) in [2]; 34.4 µM (active) and 29.8 µM (active) in experiment [3]; 30.6 µM (active) and 23.7 µM (active) in [4]; 30.6 µM (active) and 29.8 µM (active) in [10]; 61.1 µM (active) in experiment [11]; 68.6 µM (active) and 29.8 µM (active) in experiment [12]. Further, the Potency in [14] was 61.1 µM (active) and 29.8 µM (active). In addition, the result in [6], in experiment [7], in experiment [8] and in experiment [9] was inactive.

As for `COC(=O)CC(C)=O`, the Potency entry in experiment [1], in [2], in [3], in [4], in experiment [5] and in [10] was “inactive” each time. Besides, the Potency result in experiment [11], in experiment [12], in experiment [14], in [15], in [19] and in experiment [20] was “inactive” each time. Besides, the call in experiment [6], in experiment [7], in experiment [8], in experiment [9] and in experiment [13] was inactive.

Consider `O=C(O)CCCl`, for which the Potency entry in [1], in experiment [2], in experiment [3], in experiment [4], in experiment [5] and in experiment [10] was “inactive” in each case. For the same compound, the Potency entry in [11], in experiment [12], in [14], in [19] and in experiment [20] was “inactive” throughout. Also, the result in experiment [6], in experiment [7], in experiment [8], in [9] and in [13] was inactive. Besides, in experiment [15], the Potency was 61.9 µM (active).
